“And” between values parts separate entries of the source, which are not always exact repeats. Identical values can stand only once. This is part of a sample that, as a whole, favours compounds with a hit. Of some 83,000 tested, about 20% had one in any assay.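 Step 1: grow cells in 96-well plates. Step 2: add test compound at a single concentration. Step 3: incubate 48 h. Step 4: record percent growth.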 Unmarked numbers belong to inactive results. The source made the active and inactive calls. The calls were made as follows: active = growth percent below 10; inactive = the rest.

For this experiment, the system named is MDA-MB-468 breast. Nature of the experiment: NCI-60 one-dose screen, 48 h (100 = growth as untreated, 0 = no growth, -100 = all killed). The conditions noted are these: 10 µM unless noted.
With `CC1CN=C(c2cccc(-c3ccc(-c4ccccc4)o3)c2)N1` (stereo not given), the growth is -35.5% (active).
With `NC(Cc1ccc(O)c([N+](=O)[O-])c1)C(=O)O` (stereo not given), the growth is 101%.
`CN1C(=O)NC(c2ccc3c(c2)OCO3)C=C1c1ccccc1` (stereo not given): the growth is 98.2%.
On to `O=C(CS(=O)c1oc(-c2cccs2)nc1S(=O)(=O)c1ccc(Br)cc1)c1ccccc1` (stereo not given), for which the growth was 101%.
For `O=C1c2c(c3c4cccnc4[nH]c3c3ccc4ccccc4c23)C(=O)N1CCO`, the growth was 57.6%.
Regarding `C=CC1=C(C(=O)O)N2C(=O)[C@@H](NC(=O)/C(=N\O)c3csc(N)n3)[C@H]2SC1` (stereo in doubt), the growth is 96.1%.
For `Cc1nn(-c2ccccc2)c(Oc2c(Cl)cccc2Cl)c1/C=N/N=c1\sc2ccccc2n1C`, the growth is 39.7%.
Next, `O=C1c2cccnc2C(=O)c2c1c(C(=O)OCCCN1CCOCC1)c1ccccn21`: 4.71% (active); `CC1CN(/N=C/c2ccc([N+](=O)[O-])o2)C(=N)O1` (stereo not given): 89.6%; `COc1ccc2c(c1)OC1=C(C(=O)OC1)C2c1cc(OC)c2c(c1)OCO2` (stereo not given): -7.16% (active).
As for `COc1cc2nc(Cl)nc(NCCO)c2cc1OC`, the growth is 99.2%.
Next, `COc1cc(-c2cc(-c3ccc(Nc4ncnc5cc(Cl)ccc45)cc3)nc(N3CCN(C)CC3)n2)cc(OC)c1OC`: 105%.
`O=C(Nc1cc(=O)[nH]c(=O)[nH]1)C(Cl)Cl`: the growth was 98.5%.
For the compound `COc1ccncc1C#Cc1cncc(C(=O)Nc2ccc(CN3CCN(C)CC3)c(C(F)(F)F)c2)c1`, the growth is 73.1%.
As for `Nc1ccc(C(=O)CSc2nc3ccccc3[nH]2)cc1`, the growth was 93.2%.
The result for `Cc1nn(-c2ccccc2)c(Cl)c1C(CC(=O)c1ccc(Cl)cc1)CC(=O)c1ccc(Cl)cc1` reads 87.7%; that for `CCCCCCCCCC(=O)NC(C)(C)C(=O)N1CCC[C@H]1C(=O)N[C@@H](CC(C)C)C(=O)N[C@@](C)(CC)C(=O)N[C@@H](CCC(N)=O)C(=O)N[C@H](CCC(N)=O)C(=O)NC(C)(C)C(=O)NC(C)(C)C(=O)N[C@@H](CCC(N)=O)C(=O)N[C@H](CC(C)C)C(=O)N[C@H](CO)CC(C)C`, -94.3% (active) and -88.5% (active); that for `CC1(C)NCCC[C@]2(C)[C@H]3CC[C@@H]4[C@H]5[C@H](C(=O)/C=C/c6ccco6)CC[C@]5(CO)CC[C@@]4(C)[C@]3(C)CC[C@@H]12`, 87.9%.
The result for `O=C(Nc1cccc(NC(=O)Nc2cc(C(F)(F)F)ccc2Cl)c1)Nc1cc(C(F)(F)F)ccc1Cl` reads -8.33% (active).
Regarding `CCOc1ccc(-c2nc3ccc(-c4nc5ccc(N6CCN(C)CC6)cc5[nH]4)cc3[nH]2)cc1OCC`, the growth is -44.5% (active).
Next, `Cc1c(C(C)(C)C)cc(C(C)(C)C)c2c1CN(C)CO2`: 122%.
With `Cc1ccc(S(=O)(=O)n2cc(CNc3ccc(N4CCOCC4=O)cc3)c3ccccc32)cc1`, the growth is -9.46% (active).
For the compound `CCOC(=O)c1c(C)n(-c2ccc(Cl)cc2)c2ccc(OC(=O)/C=C/c3ccccc3)cc12`, the growth is 22.9%.
Consider `COc1cc(OCc2cccc(-c3ccc(C(O)c4nccs4)cc3)c2C)cc(OC)c1C=O` (stereo not given), for which the growth was -36.5% (active).
Next, `NS(=O)(=O)c1ccc(N=Nc2ccc(-c3nn4cc(-c5ccccc5)nc4s3)cc2)cc1`: 100%.
As for `Fc1ccc(-c2cnc3nonc3n2)c(F)c1`, the growth was 73.3%.
For `Cc1ccc(C)c2c1sc1nc3nc4sc5ccccc5n4c(=N)c3c(=O)n12`, the growth was 88.7%.
As for `COc1ccc(S(=O)(=O)n2cc(C(=O)C(=O)Nc3ccncc3)c3ccccc32)cc1F`, the growth was 17.9%.
Next, `CC(C)(C)c1ccc(N2CSC(=S)N(c3ccc(C(C)(C)C)cc3)C2)cc1`: 111%; `CCCCCCOc1ccc(C2(Cl)c3ccccc3N(C)c3ccccc32)cc1`: 50.3%; `CCN1CCN(C(=S)SCC(=O)Nc2nc3ccc(C)cc3s2)CC1`: 104%.
On to `CN(C)c1ccc(C(=C2C=CC(=[N+](C)C)C=C2)c2ccc(N(C)C)cc2)cc1` (tested in a mixture with another compound), for which the growth is -95% (active).
The result for `CC(C)=CCC[C@](C)(O)[C@H]1CC[C@]2(C)[C@@H]1CC[C@@H]1[C@@]3(C)C/C(=C/c4cccc([N+](=O)[O-])c4)C(=O)C(C)(C)[C@@H]3CC[C@]12C` reads 84.3%; that for `CCOc1ccccc1NC1=C(Cl)C(=O)c2nc(C)ccc2C1=O`, -90.7% (active); that for `CCOC(=O)CC(=O)c1c(C)cc(C)cc1C`, 98.6%.
As to `CC(=O)N1N=C(c2cccc(-n3cccc3)c2)CC1c1cccc(F)c1` (stereo not given), the growth is 90.4%.
The result for `COC(=O)CCCCCCN=Cc1c(O)c(O)c(C(C)C)c2cc(C)c(-c3c(C)cc4c(C(C)C)c(O)c(O)c(C=NCCCCCCC(=O)OC)c4c3O)c(O)c12` reads 47.1%.
With `Cc1cc2c(-c3nc4ccccc4n3C)c(O)c(O)cc2c(O)c1-c1c(C)cc2c(-c3nc4ccccc4n3C)c(O)c(O)cc2c1O`, the growth was 35.7%.
`COC(=O)[C@]12CC[C@@H](C(C)=O)[C@@H]1[C@H]1CC[C@@H]3[C@@]4(C)C/C(=C/c5cccnc5)C(=O)C(C)(C)[C@@H]4CC[C@@]3(C)[C@]1(C)CC2`: the growth is 55.7%.
The result for `COc1ccc(C(=O)c2cc(OC)c(C)c(OC)c2)cc1OC(=O)CCl` reads 38.3%.

Values taken from PubChem BioAssay (NCI).
